Records with an inconclusive call do not appear. Where a call stands in place of a potency, no number is given. Values without a mark were called inactive. Active and inactive are the calls of the source. Calls follow the shape of the dose curve; as a rule, active = well fitted cell-killing curve with a large enough effect in the repeat runs; inconclusive = weak or mixed curves, or effect the other way; inactive = flat fitted curve, though single readings scatter.
Assay: qHTS assay to identify small molecule antagonists of the constitutive androstane receptor (CAR) signaling pathway - cell viability counter screen (AID 1224837); also: nearly all actives have a fitted effect of over 45% in size
Details: HepG2-CYP2B6-hCAR viability, CellTiter-Fluor, 23 h, co-treated with 50 nM CITCO; series mostly up to 92.4 µM
Text: National Center for Advancing Translational Sciences [NCATS]
NIH Chemical Genomics Center [NCGC]
U.S. Environmental Protection Agency [EPA]
National Institutes of Environmental Health Sciences [NIEHS]
National Toxicology Program [NTP]
U.S. Food and Drug Administration [FDA]
The constitutive androstane receptor (CAR) is a nuclear receptor which regulates multiple drug metabolizing enzymes (DMEs) and transporters. Activating CAR will generally increase the transcription and subsequent translation of CYP2B6 and CYP3A4. These two DMEs represent about 50% of the drug metabolizing potential in the body. When CAR is deactivated, the metabolizing potential in the body will decrease, subsequently increasing the toxicity in the body or lowering the therapeutic potential of a pro-drug. Recently, there have also been studies performed indicating CARs role in energy metabolism and cancer therapy. Therefore, inhibiting CARs activity could have a potential effect on diabetes and cancer. Identifying environmental toxins and compounds which modulate CAR, through the use of the Tox21 10K compound collection, will be an important step in determining the toxicity and potential therapeutic effects these factors will have on the human body. To differentiate true CAR antagonists from cytotoxic substances, the assay is multiplexed with a cell viability assay.
Tox21 Assay Protocol Summary:
A double-stable (hCAR and CYP2B6-2.2kb) transfected cell line, derived from human hepatoma (HepG2) cells, was utilized for the duration of the quantitative high-throughput screens. The HepG2-CYP2B6-hCAR cells were dispensed at 2500 cells/4 uL/well in 1536-well white solid bottom plates using a Multidrop Combi. After the assay plates were incubated at 37 C/5% CO2 for 4 hrs, 23 nL of compounds at 15 concentrations (from 5-48 columns) or positive control (from 1 to 4 columns) were transferred to the assay plates using a Pintool station. One uL of CITCO (final concentration = 50 nM) was added, using a Flying Reagent Dispenser, inside each well. After a 23 hr incubation period at 37 C/5% CO2, 1 uL of CellTiter-Fluor reagent was added into each well of the assay plates using a Flying Reagent Dispenser. The fluorescence intensity in the plates was then measured using a ViewLux plate reader.
Potency is read from the fitted curve at half-maximal effect.

| SMILES | Potency | activity change, negative = cytotoxicity |
| --- | --- | --- |
| Cc1ccccc1C(=O)Nc1ccc(C(=O)N2CCCC(O)c3cc(Cl)ccc32)c(C)c1 (stereo not given) | inactive | – |
| CCc1nnc(NS(=O)(=O)c2ccc(N)cc2)s1 | inactive | – |
| CC(Oc1c(Cl)cccc1Cl)C1=NCCN1 (stereo not given) | inactive | – |
| COc1ccccc1OCC(O)COC(N)=O (stereo not given) | inactive | – |
| CCC(=O)c1ccc2c(c1)N(CCCN(C)C)c1ccccc1S2 | inactive | – |
| OCC(CBr)(CBr)CBr | inactive | – |
| O=C(O)c1ccccc1Nc1cc(Cl)ccc1C(=O)O | – | -10.7% [at 19 µM] |
| CC1(O)CSC(C)(O)CS1 (stereo not given) | inactive | – |
| CC(C)(CO)[C@@H](O)C(=O)NCCC(=O)O | inactive | – |
| C=O | inactive | – |
| CC(C)NCC(O)COc1ccc(CCOCC2CC2)cc1 (stereo not given) | inactive | – |
| CCN(CC)CCOc1ccc(Cc2ccccc2)cc1 | inactive | – |
| CCOc1ccc(NC(N)=O)cc1 | inactive | – |
| CC(C)S | inactive | – |
| Cc1cc2c(s1)Nc1ccccc1N=C2N1CCN(C)CC1 | 3.35 µM (active) | – |
| COC(=O)/C=C(/C)N | inactive | – |
| O=C(O)[C@@H]1CSCN1 | inactive | – |
| CCCCCCn1c(=O)c2c(ncn2C)n(C)c1=O | inactive | – |
| Cc1cc2nc(N)sc2cc1C | inactive | – |
| CCCCc1ccc2nc(NC(=O)OC)[nH]c2c1 | inactive | – |

| SMILES | Potency | activity change, negative = cytotoxicity |
| --- | --- | --- |
| NCCCN1CCN(CCCN)CC1 | inactive | – |
| CC(C)C(=O)OC/C=C/c1ccccc1 | inactive | – |
| CC(C)=CCCC(C)CCOC=O (stereo not given) | inactive | – |
| CC(C)Nc1nc(N)nc(Cl)n1 | inactive | – |
| CCOC(=O)[C@H](CCc1ccccc1)N[C@@H](C)C(=O)N1Cc2cc(OC)c(OC)cc2C[C@H]1C(=O)O | inactive | – |
| CN1CCN(N)CC1 | inactive | – |
| CCCCNC(=S)NCCCC | 48.6 µM (active) | – |
| Cc1onc(-c2ccccc2)c1C(=O)Cl | inactive | – |
| CC(=O)Nc1ccc(C)c(Cl)c1 | inactive | – |
| CCOC(=O)C(Br)c1ccccc1 (stereo not given) | inactive | – |
| NNS(=O)(=O)c1ccc(Oc2ccc(S(=O)(=O)NN)cc2)cc1 | inactive | – |
| C[C@@H]1CN(c2c(F)c(N)c3c(=O)c(C(=O)O)cn(C4CC4)c3c2F)C[C@H](C)N1 | – | 0.653% [at 19 µM] |
| O=C1CCCc2ccccc21 | inactive | – |
| CCC(=O)O[C@]1(C(=O)SCF)[C@H](C)C[C@H]2[C@@H]3C[C@H](F)C4=CC(=O)C=C[C@]4(C)[C@@]3(F)[C@@H](O)C[C@@]21C | inactive | – |
| CN(C)CC[C@@H](c1ccc(Cl)cc1)c1ccccn1 | inactive | – |
| CCCCNc1cc(C(=O)O)cc(S(N)(=O)=O)c1Oc1ccccc1 | inactive | – |
| O=c1[nH]c(=O)n([C@H]2C[C@H](O)[C@@H](CO)O2)cc1C(F)(F)F | inactive | – |
| CCN1CC(CCN2CCOCC2)C(c2ccccc2)(c2ccccc2)C1=O (stereo not given) | inactive | – |
| O=C(Cl)c1cccc([N+](=O)[O-])c1 | inactive | – |
| CCCCCCC | inactive | – |

From PubChem BioAssay (Tox21)
